Measurements as given in PubChem BioAssay (NCATS).
Results filed as inconclusive are left out. Active and inactive are the calls of the source. Calls come from the whole dose curve; as a rule, active = well fitted activation curve with a large enough effect; inconclusive = small, poorly fitted or top-dose-only effect; inactive = no such curve, though single readings can be large or run the other way.

target: Cellular tumor antigen p53 (Homo sapiens) (UniProt P04637); experiment: Primary qHTS for small molecule compounds that upregulate eGFP-tagged delta133p53alpha (in N-terminal) cells. (AID 2060322); details: NCI-H358 eGFP-delta133p53alpha fluorescence, 24 h; activation: hits give high values;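 note: series mostly up to about 56 µM; 0% = DMSO vehicle and 100% = reference activator; nearly all actives have a fitted effect of over 75% in size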
In short: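 NCI-H358 cells pre-induced 24 h with 10 ng/ml doxycycline to express N-terminal eGFP-delta133p53alpha, then dosed 24 h at 37C without doxycycline; fixed, Hoechst-stained, GFP intensity by laser scanning cytometry, normalized to DMSO (0%) and 57.5 uM 5-azacytidine (100%).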

Sequence of Cellular tumor antigen p53 (Homo sapiens) (P04637 whole entry, looked up): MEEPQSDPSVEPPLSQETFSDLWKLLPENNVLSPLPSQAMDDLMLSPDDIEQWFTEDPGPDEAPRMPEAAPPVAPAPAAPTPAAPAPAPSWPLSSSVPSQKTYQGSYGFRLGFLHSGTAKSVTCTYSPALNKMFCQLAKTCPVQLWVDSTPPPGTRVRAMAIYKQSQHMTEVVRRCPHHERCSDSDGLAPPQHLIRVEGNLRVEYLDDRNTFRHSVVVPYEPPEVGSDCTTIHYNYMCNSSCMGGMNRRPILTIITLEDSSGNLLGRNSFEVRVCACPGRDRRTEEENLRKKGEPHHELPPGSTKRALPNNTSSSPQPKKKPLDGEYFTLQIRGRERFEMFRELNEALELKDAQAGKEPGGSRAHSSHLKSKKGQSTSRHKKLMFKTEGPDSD

Structure (SMILES)	activation
CC1=C(C(=O)O)/C(=C/CO[C@@H]2O[C@H](COC(=O)/C=C/c3ccc(O)cc3)[C@@H](O)[C@H](O)[C@H]2O)C(O)C1 (stereo not given in full)	-17.6% (inactive)
CC1=C(C(=O)O)/C(=C\CO[C@@H]2O[C@H](CO)[C@@H](O)[C@H](O)[C@H]2O)C(OC(=O)/C=C/c2ccc(O)cc2)C1 (stereo not given in full)	-3.82% (inactive)
N#Cc1cccc(C(=O)Nc2cc(-c3ccccc3)nn2-c2ccccc2)c1	-0.893% (inactive)
CC(C)=CCC/C(C)=C/CC/C(C)=C/CC[C@]1(C)CCc2cc(O)cc(C)c2O1	-3.05% (inactive)
COc1ccc(OC2OC(CO[C@@H]3O[C@@H](C)[C@H](O)[C@@H](O)[C@H]3O)C(O)C(O)C2O)cc1OC (stereo not given in full)	8.4% (inactive)
Cc1ccc(-c2ncc[nH]2)cc1NC(=O)c1ccc(OCc2ccccn2)cc1	-2.86% (inactive)
CC1=CC(=O)[C@]2(O[C@@H]3O[C@@H](C)[C@H](O)[C@@H](O)[C@H]3OC(=O)/C=C/c3ccccc3)C=CO[C@@H](O[C@@H]3O[C@H](CO)[C@@H](O)[C@H](O)[C@H]3O)[C@H]12	3.05% (inactive)
CC(C)C(C(=O)N(C)C(C)C(N)=O)N(C)C(=O)C1CCCN1C(=O)/C=C/C=C/C(O)C(C)O (stereo not given)	-23.7% (inactive)
CC(=O)NC1C(OC2CCC3(C)C(CCC4(C)C3CC=C3C5CC(C)(C)CCC5(C(=O)O)C(O)CC34C)C2(C)C)OC(CO)C(O)C1O (stereo not given)	1.53% (inactive)
CC(=O)O[C@H]1[C@@]2(O)C[C@H](C)[C@H](OC(=O)c3ccccc3)[C@@H]2[C@@H](OC(=O)CO)[C@]2(OC(C)=O)C[C@H]3C(=O)C(C)(C)C[C@@H]3[C@@]1(C)[C@H]2OC(C)=O	-6.25% (inactive)
